# From PubChem BioAssay (NCATS)
# Inconclusive results are not listed. Values without a mark were called inactive. Active and inactive are the calls of the source. Calls come from the whole dose curve; as a rule, active = well fitted inhibition curve with a large enough effect; inconclusive = small, poorly fitted or top-dose-only effect; inactive = no such curve, though single readings can be large or run the other way.
# Biological target: N-terminal Xaa-Pro-Lys N-methyltransferase 1 (Homo sapiens) (UniProt Q9BV86)
# Test: Confirmatory qHTS for Inhibitors of N-terminal methyltransferase 1 (NTMT1): MTaseGlo Assay (AID 1645874); note: nearly all actives have a fitted effect of over 65% in size
# Details: NTMT1 enzyme, MTase-Glo SAH luminescence; series mostly up to 100 µM; activity change, negative = inhibition: at the top concentration
# Source text: Assay Submitter (PI): Rong Huang Ph.D.
# Purdue University, West Lafayette, IN 47907
# The N-terminal methytransferase 1 is the first methyltransferase that methylates protein alpha-N-amines and plays an important role in regulating cell mitosis, chromatin interactions and DNA repair. It is observed to be over-expressed in various cancer patient tissues like malignant melanoma and colorectal cancer tissues. Knockdown of NTMT1 in cancer cells causes cell mitotic defects and enhances sensitivity to DNA damaging chemotherapeutics. […] These critical cellular processes in which NTMT1 is implicated, coupled with emerging links to cellular dysfunction, strengthen the inference that NTMT1 is a compelling novel anticancer target. Progress have been made in understanding the molecular properties of NTMT1 and the biological consequences of protein alpha-N-terminal methylation, but there are no specific small molecule probes available for NTMT1 to fully characterize its MTase activity. To address this unmet need, a panel of assay is created and established to enable quantitative high-throughput screening (qHTS) for novel, potent, and selective small molecule NTMT1 inhibitors. Two orthogonal qHTS that use different reagents (ThioGlo vs. MTaseGlo) are developed for primary robotic screening against the NCATS chemical library of more than 400,000 small molecules. Identified inhibitors are reacquired, validated, and further characterized.
# MTaseGlo Assay is a luminescence screen that measure the activity of methyltransferases based on the reaction product S-adenosyl homocysteine (SAH). The substrate SAM is converted to SAH upon enzyme activation. MTase-Glo reagent and detection solution convert SAH to ATP and measure the light from the luciferase reaction.
# Materials: NTMT1 enzyme, substrate SPKRIA, control peptide RCC1-6 is provided by the Huang laboratory.
# SEQUENCE No. (e.g., 1, 2, 3, etc.); […] (e.g., Cells, Incubation, Reagent, etc.); VALUE; DESCRIPTION
# 1; Enzyme; 3 uL; Dispense enzyme mixture (final concentrations of 125 nM NTMT1 and 100 uM SAM) into Greiner 1536-well white / solid bottom assay plate (Greiner Bio One, Monroe, NC).
# 2; Compounds; 23 nL; Compounds and controls were transferred via a Kalypsys Pin Tool (Wako USA) equipped with a 1536-slotted pin array (Wako Automation, Richmond, VA)
# 3; Incubation; 15 min; Incubate at room temperature
# 4; Substrate; 1 uL; Dispense 1 uL of substrate at final concentration of 1 uM. Buffer solution was dispensed in control wells. The assay plate was covered with metal lids.
# 5; Incubation; 30 min; Incubate at room temperature, protected from lights.
# 6; Reagent; 1 uL; Dispensed 5x MTase-Glo detection reagent (R) into the assay plate. The plate was covered with metal lids.
# 7; Incubation; 30 min; Incubate the assay plates at room temperature in the dark to allow for SAH to be converted to ADP.
# 8; Reagent; 5 uL; Dispense 5 uL of 1x MTase-Glo Detection Solution (R) to allow for ADP to be converted to ATP which was then detected with a luciferase reaction.
# 9; Centrifuge; 15 sec; Centrifuge the assay plate for 15 seconds at 1000 RPM.
# 10; Incubation; 30 min; Assay plates were incubation at room temperature in the dark.
# 11; Detection; Luminescence; Plates were read on ViewLux detector (PerkinElmer). Data were normalized to no-enzyme (0% activity) and no-inhibitor (DMSO; 100%) controls, and the resulting percent inhibition data were fitted to a 4-parameter Hill equation using GraphPad Prism.
# Potency is the fitted concentration of half-maximal effect.
# Sequence of N-terminal Xaa-Pro-Lys N-methyltransferase 1 (Homo sapiens) (Q9BV86 whole entry, looked up): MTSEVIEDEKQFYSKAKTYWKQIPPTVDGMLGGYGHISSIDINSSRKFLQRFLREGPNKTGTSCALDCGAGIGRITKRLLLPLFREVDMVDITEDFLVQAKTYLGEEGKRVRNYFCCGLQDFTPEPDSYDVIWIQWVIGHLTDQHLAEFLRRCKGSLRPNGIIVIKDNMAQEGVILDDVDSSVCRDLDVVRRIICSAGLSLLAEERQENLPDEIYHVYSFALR
SMILES,Potency,"activity change, negative = inhibition"
COc1cc(Nc2nc(-c3ccncc3)nc3ccccc23)ccc1N1CCN(C)CC1,17 µM (active),–
CC(C)(C)c1ccc(-c2csc(N3CCC(C(N)=O)CC3)n2)cc1,–,-10.1%
CN(C)C(=O)c1ccc(-c2cc[nH]c(=O)c2N)cc1,–,1.78%
Cc1cccc(-c2ccc3ncnc(NCc4cccs4)c3c2)c1,10 µM (active),–
Cc1ccsc1CN(C)c1ncnc2ccc(-c3ccc([C@@H](C)O)o3)cc12,6.49 µM (active),–
O=C1Nc2ccc(C(=O)c3ccco3)cc2/C1=C/c1cc(Cl)c(O)c(Cl)c1,2.4 µM (active),–
c1cncc(-c2ccc3ncnc(NCc4cccs4)c3c2)c1,39.8 µM (active),–
NC(=O)C1CCN(c2nc(-c3ccccc3Cl)cs2)CC1,–,-6.57%
Cc1nc(C)c(-c2ccc3ncnc(NCc4ncc[nH]4)c3c2)s1,39.8 µM (active),–
Cc1cc(C)nc(NC(=S)N2CCN(c3ncccc3C#N)CC2)c1,22.4 µM (active),–
Cc1cc2c(s1)c1cnn(Cc3cccc(C)c3F)c(=O)c1n2C,–,-18.3%
COc1ccc(C2=Nn3c(nnc3-c3ccccc3F)SC2)cc1OC1CCCC1,24.5 µM (active),–
NC(=O)C1CCN(c2nc(-c3ccc4c(c3)CCO4)cs2)CC1,–,-10.3%
Fc1cc(Nc2nc(-c3ccncc3)nc3ccccc23)ccc1-c1ccc2[nH]ncc2c1,–,-18.2%
O=C(NCCc1ccccc1)C1CCN(c2nc(-c3ccc(Br)cc3)cs2)CC1,–,8.87% [at 51.5 µM]
O=S(=O)(Nc1ccc(O)c2ncccc12)c1ccccc1F,–,-2.01%
CC(=O)Nc1sc2c(c1-c1ccc3scnc3c1)CCNC2,44.7 µM (active),–
COc1ccc(-c2nnc3n2N=C(c2c(OC)cccc2OC)CS3)cc1OC,–,-4.76%
